According to PubChem BioAssay AID588511 (Johns Hopkins Ion Channel Center, 2011):
About 3,600 (1.2%) of roughly 310,000 compounds were called active.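 The calls were made as follows: active = ratio plate-corrected score three or more library SD toward inhibition, starting fluorescence score within five deviations; inactive = the rest.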 The list comes from a sample in which actives are over-represented; it also holds similar structures and randomly drawn compounds.

Target: Anoctamin-1 (Mus musculus) (UniProt Q8BHY3)
Sequence (Q8BHY3 whole entry, looked up): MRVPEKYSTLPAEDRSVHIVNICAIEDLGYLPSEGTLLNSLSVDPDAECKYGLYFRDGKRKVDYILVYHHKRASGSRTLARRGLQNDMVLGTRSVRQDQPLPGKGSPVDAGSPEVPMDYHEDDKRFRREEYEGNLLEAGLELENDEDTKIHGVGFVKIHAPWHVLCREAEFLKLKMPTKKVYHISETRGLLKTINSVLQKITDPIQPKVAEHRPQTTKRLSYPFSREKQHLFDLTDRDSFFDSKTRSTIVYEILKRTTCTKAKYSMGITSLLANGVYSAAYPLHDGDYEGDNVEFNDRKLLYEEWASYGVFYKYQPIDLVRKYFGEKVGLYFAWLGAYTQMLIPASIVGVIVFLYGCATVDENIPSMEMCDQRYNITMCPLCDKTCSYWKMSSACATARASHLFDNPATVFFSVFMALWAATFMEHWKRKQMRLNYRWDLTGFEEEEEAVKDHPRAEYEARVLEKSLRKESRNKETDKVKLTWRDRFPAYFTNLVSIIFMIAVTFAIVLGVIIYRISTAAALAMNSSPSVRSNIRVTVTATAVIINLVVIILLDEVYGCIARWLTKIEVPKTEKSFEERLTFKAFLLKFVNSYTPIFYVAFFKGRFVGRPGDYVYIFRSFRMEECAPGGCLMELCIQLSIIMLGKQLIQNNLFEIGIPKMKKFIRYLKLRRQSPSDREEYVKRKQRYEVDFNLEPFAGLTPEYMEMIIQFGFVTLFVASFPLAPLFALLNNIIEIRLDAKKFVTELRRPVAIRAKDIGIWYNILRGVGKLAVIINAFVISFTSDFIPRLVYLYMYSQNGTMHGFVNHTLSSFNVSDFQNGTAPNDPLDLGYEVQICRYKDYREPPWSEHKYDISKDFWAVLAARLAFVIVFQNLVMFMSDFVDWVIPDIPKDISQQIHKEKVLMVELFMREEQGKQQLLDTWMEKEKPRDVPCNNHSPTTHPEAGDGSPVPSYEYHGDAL
Assay: blockers of mouse ANO1 Ca-activated Cl channel – cell-based, HTS, primary screen (AID 588511);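 as to normalized B-score (activity score, 25-100; higher = stronger inhibition): score derived from kinetic fluorescence span divided by baseline fluorescence per well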
Conditions: HEK293 TMEM16A/YFP iodide influx fluorescence, ionomycin; at 10 µM

| SMILES | normalized B-score (activity score, 25-100; higher = stronger inhibition) |
| --- | --- |
| CCC(C(=O)NCCC(C)C)N(Cc1ccccc1Cl)C(=O)c1snc(C(N)=O)c1N (stereo not drawn) | inactive |
| CCN1CCN(C(=O)C2CCN(S(=O)(=O)c3cc(Cl)ccc3Cl)CC2)CC1 | inactive |
| Cc1noc(C)c1COC(=O)COc1ccc(-c2ccccc2)cc1 | inactive |
| Cc1ccc(-c2noc(CSc3nnc(-c4cccs4)n3C)n2)cc1 | inactive |
| COC(=O)c1ccc(COC(=O)c2c(C)nn(Cc3ccccc3Cl)c2Cl)o1 | 25 (active) |
| Cc1nc(SCC(=O)N2CCc3ccccc3C2)c2c(C)c(C)sc2n1 | 100 (active) |
| CC(C)(C)c1ccc(CCC2OCC(CN3CCOCC3)O2)cc1 (stereo not drawn) | inactive |
| O=C(NC(=S)Nc1ccc(S(=O)(=O)N2CCOCC2)cc1)c1ccccc1[N+](=O)[O-] | inactive |
| Cc1ccc(C)c(N2CCN(C(=O)CCCCn3c(=O)[nH]c4ccccc4c3=O)CC2)c1 | 25 (active) |
| Cc1ccc(Cc2nnc(SCC(=O)Nc3ccc(C)cc3C)[nH]c2=O)cc1 | inactive |
| Cc1c(C(=O)OC(C)C)sc(NC(=O)c2cccnc2)c1C#N | 100 (active) |
| CN(Cc1ccccc1)C(=O)COc1ccccc1 | inactive |
| Cc1cc(-c2ccc(C)c(S(=O)(=O)Nc3ccc(S(N)(=O)=O)cc3)c2)on1 | inactive |
| CCOC(=O)C1CCN(c2ncnc3c2oc2ccc(Br)cc23)CC1 | 100 (active) |
| COc1ccccc1C1C2=C(COC2=O)Nc2cc3c(cc21)OCO3 (stereo not drawn) | inactive |
| Cc1ccc(C)c(OCCC(=O)OCC(=O)NC(=O)NCc2ccccc2)c1 | inactive |
| CC1Cc2ccccc2N1S(=O)(=O)c1ccc(Cl)nc1 (stereo not drawn) | inactive |
| COc1ccccc1S(=O)(=O)c1c(C)cc(C)[nH]c1=O | inactive |
| COc1ccc(NCc2nnc(SCc3ccccc3)n2-c2ccc(OC)cc2)cc1 | inactive |
| Cc1cc(C)cc(OCC(=O)Nc2nc3ccc([N+](=O)[O-])cc3s2)c1 | 100 (active) |
| CCOC(=O)N1CCN(Cc2nc3cc(NC(C)=O)ccc3n2C)CC1 | inactive |

| SMILES | normalized B-score (activity score, 25-100; higher = stronger inhibition) |
| --- | --- |
| CCN(CC)C(=O)Oc1ccc(OC(=O)N(CC)CC)cc1 | inactive |
| Cc1ccccc1NC(=O)Nc1ccccc1N1CCCCC1 | inactive |
| CC(=O)Nc1cccc(OCC(=O)/C=C2\N(C)c3ccccc3C2(C)C)c1 | 100 (active) |
| CNS(=O)(=O)c1cnccc1N1CCN(c2cccc(C)c2)CC1 | inactive |
| CCSc1nsc(NC(=O)Nc2ccccc2OC)n1 | inactive |
| Nc1nonc1-n1nnc(C(=O)N/N=C/c2cc(Br)ccc2O)c1CSC1=NCCS1 | inactive |
| O=C(CCc1ccccc1)Nc1ncc([N+](=O)[O-])s1 | inactive |
| CCCCCCOc1ccc(OC(=O)c2cccnc2)cc1 | inactive |
| COCCNS(=O)(=O)c1cc(Br)ccc1OC | inactive |
| O=C(NCCC1CCCCN1S(=O)(=O)c1ccccc1)C(=O)NCC1CCCO1 (stereo not drawn) | inactive |
| Cc1ccc(NC(=O)CSc2nn3c(=O)c(C)nnc3s2)cc1Cl | inactive |
| NC(=O)c1ccc(Nc2ccc3c(c2)CCC3)c([N+](=O)[O-])c1 | inactive |
| CCCOc1ccc(C2=CSC3=NCCN23)cc1Cl | inactive |
| Cc1nc2c(C(=O)NCc3ccc4c(c3)OCO4)c[nH]n2c(=O)c1Cc1ccccc1F | 100 (active) |
| Cc1[nH]n(-c2cccc(Cl)c2)c(=O)c1-c1ccc(Cl)cc1 | 25 (active) |
| Cc1nnc(SCCCCSc2nnc(C)c(=O)[nH]2)[nH]c1=O | inactive |
| Cn1c(SCC(=O)N2CCCCC2)nc2c(c1=O)SCC2 | inactive |
| Cc1cc(=O)oc2c3c(cc(OCC(=O)N[C@H](C(=O)O)c4ccccc4)c12)OC(C)(C)CC3 | inactive |
| Cc1snc(SCc2c(F)cccc2Cl)c1C#N | inactive |
| CC(C)Cn1cnc2c1c(=O)n(CC(=O)NN)c(=O)n2Cc1ccccc1 | inactive |
| O=C(NCCc1ccccc1)c1ccc2c(c1)N(Cc1ccccc1)CCS2 | inactive |

| SMILES | normalized B-score (activity score, 25-100; higher = stronger inhibition) |
| --- | --- |
| CC1CN(C(=S)Nc2cccc(F)c2)CC(C)O1 (stereo not drawn) | inactive |
| COc1cccc(NC(=O)CCc2nnc3ccc(N4CCC(C)CC4)nn23)c1 | inactive |
| CCOn1c(=O)c(=O)n(O)c2ccccc21 | inactive |
| Cc1onc(-c2ccccc2)c1C(=O)NNC(=S)NC(=O)c1ccc(F)cc1 | inactive |
| CSc1ncc(Sc2ccccc2)c(C(=O)O)n1 | inactive |
| O=C(CN1C(=O)/C(=C\c2ccc(C(F)(F)F)cc2)Sc2ccccc21)NCc1ccco1 | inactive |
| COc1ccc(CCC(=O)c2ccc(OC)cc2)cc1 | 100 (active) |
| Cc1ccc(S(=O)(=O)N2[C@@H](c3ccccc3F)C(C(=O)O)=CC[C@H]2c2ccc(Cl)cc2)cc1 | inactive |
| CCOC(=O)Cc1csc(NC(=O)CSc2nnc(-c3cccnc3)n2Cc2ccco2)n1 | 100 (active) |
| CCOC(=O)Cc1c(C)nc2c(C#N)c(C)nn2c1C | inactive |
| COc1ccc(S(=O)(=O)NCCCCOc2ccc(Cl)cc2)cc1 | 25 (active) |
| O=C(CCNC(=O)c1ccc(Br)cc1)NCCCc1ccccc1 | inactive |
| CCn1c(=O)c(C(=O)NCc2ccc3c(c2)OCO3)c(O)c2ccccc21 | inactive |
| Cc1ccccc1CN1CCNC(=O)C1CC(=O)NCCC1=CCCCC1 (stereo not drawn) | inactive |
| CCOC(=O)C1=C(CN2CCc3ccccc32)NC(=O)NC1c1cccc([N+](=O)[O-])c1 (stereo not drawn) | 25 (active) |
| CC(C)/C=N/NC(=O)c1cc(Br)ccc1O | inactive |
| CCOC(=O)C1=C(c2ccc(OC)cc2)C(=O)c2ccccc2C1=O | inactive |
| COc1ccc(C2C(C(C)=O)=C(O)C(=O)N2c2nccs2)cc1 (stereo not drawn) | inactive |
| COc1ccc(/C=C(\C#N)c2c[nH]c3ccccc23)cc1 | inactive |
| Cc1nn(CC(=O)Nc2ccc(F)cc2)c(=O)c2ccccc12 | inactive |
| O=C(N/N=C/c1ccc([N+](=O)[O-])o1)c1cccc(S(=O)(=O)N2CCOCC2)c1 | inactive |
